The list is not random: actives were taken first. Their share in the collection is about 1.6%.
LMNA splice mod – changes lamin A minigene splicing in HeLa cells; HeLa LMNA splicing GFP/RFP minigene ratio, 48 h; Potency, µM (titrated, usually from 46.1 µM), without a hit: at the top dose ratio change, negative = inhibition, most hits filed as inhibitors; 0.01% of 200,000 active; AID 1487; active = well fitted inhibition curve with a large enough effect in the signal ratio, with a control signal flat, not every such curve was filed as active; inconclusive = small, poorly fitted or top-dose-only effect, or effect the other way, or a change in a side signal; the % refers to the signal ratio; also: potency is read from the fitted curve at half-maximal effect; % is scaled to controls: 0 for no effect and ±100 for the full control effect
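Read-out is the ratio of GFP to DsRed2 object intensity, acquired by 488 nm laser-scanning cytometry on HeLa lamin A-EGFP minigene reporter cells. Compound incubation 48 hrs at 37 °C in Opti-MEM with 2% FBS; DMSO 0.5% final.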
NPSR antagonist – blocks cAMP signaling of the human neuropeptide S receptor; 1% of 220,000 active; AID 1461; CHO-NPSR cells, cAMP TR-FRET, antagonist mode; Potency, µM (series often up to 38.3 µM), for inactives: top-dose activity change, negative = inhibition, most hits filed as inhibitors; also: potency is read from the fitted curve at half-maximal effect; % is scaled to controls: 0 for no effect and ±100 for the full control effect; nearly all actives have a fitted effect of over 50% in size
Target sequence (Q6W5P4 whole entry, looked up): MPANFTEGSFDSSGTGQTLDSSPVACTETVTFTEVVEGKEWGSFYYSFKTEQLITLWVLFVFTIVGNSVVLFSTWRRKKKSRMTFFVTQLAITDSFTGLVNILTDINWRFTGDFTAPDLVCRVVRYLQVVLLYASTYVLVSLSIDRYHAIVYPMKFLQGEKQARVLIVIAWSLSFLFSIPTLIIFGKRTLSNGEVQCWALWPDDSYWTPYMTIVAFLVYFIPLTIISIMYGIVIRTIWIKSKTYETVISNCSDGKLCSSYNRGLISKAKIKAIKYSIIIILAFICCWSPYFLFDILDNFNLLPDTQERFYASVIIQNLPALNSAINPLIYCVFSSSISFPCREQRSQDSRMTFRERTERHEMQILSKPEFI
IMPase Li inh – IMPase inhibition in cells with lithium potentiation; CHO-M1 cells, IP1 TR-FRET (IP-One), carbachol + lithium; Potency, µM (titrated, usually from 59.4 µM), for inactives: at the highest dose activity, negative = IMPase inhibition, hits mostly inhibitors; 0.35% of 210,000 active; AID 1457;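 also: IP1 builds up when IMPase is blocked and the TR-FRET signal falls; potency is read from the fitted curve at half-maximal effect; plate controls were basal vehicle for no effect and high inhibitor control for full effect; nearly all actives have a fitted effect of over 50% in size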
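CHO cells stably expressing M1 receptor (2000/well, cultured 16–30 h) treated 30 min at 37C with compound plus low lithium. Cytosolic IP1 by TR-FRET (665/620 ratio and 620 channel) after 10 min lysis; AC50 by Hill fit.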
IMPase inh – cell-permeable inhibitors of inositol monophosphatase (IMPase). 120,000 tested, under 10 active. AID 901. CHO-M1 cells, IP1 accumulation, HTRF TR-FRET ratio. inhibition (IP1 accumulation), % at 46.1 µM. P97697; active = well fitted curve in the direction sought with a large enough effect in the signal ratio, not every such curve was filed as active; inconclusive = small, poorly fitted or top-dose-only effect, or a change in a side signal; inactive = no such curve, though single readings can be large or run the other way; the % refers to the signal ratio;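 also: cells stimulated with carbachol in lithium chloride buffer; plate controls were DMSO basal wells for no effect and reference inhibitor wells for full effect; higher means more IMPase inhibition seen as more IP1 and lower FRET ratio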
Target sequence (P97697 whole entry, looked up): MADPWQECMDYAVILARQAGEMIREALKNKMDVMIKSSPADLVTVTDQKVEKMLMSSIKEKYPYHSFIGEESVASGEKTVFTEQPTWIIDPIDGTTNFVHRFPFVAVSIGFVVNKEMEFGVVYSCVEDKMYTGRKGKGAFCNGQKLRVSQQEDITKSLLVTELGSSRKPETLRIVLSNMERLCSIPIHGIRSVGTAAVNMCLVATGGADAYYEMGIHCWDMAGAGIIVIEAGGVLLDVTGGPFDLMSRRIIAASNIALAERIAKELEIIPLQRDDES
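The IP-One HTRF competitive assay in carbachol-stimulated CHO-M1 cells quantifies cellular IP1. Compounds spanned up to 46 uM final, and activity is expressed as AC50 from concentration-response fits of the ratio and donor data.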
HTT cytoprotect – cytoprotection in Huntington HTT-Q103 PC12 cell model. 0.14% of 230,000 active. Potency, µM (titrated, usually from 56.4 µM), without a hit: cytoprotection (ATP increase), hits mostly activators. PC12 HTT-Q103 induced, cytoprotection, ATP luminescence, 40 h. AID 1471; also: potency is read from the fitted curve at half-maximal effect; % of control where 0% means no effect; nearly all actives have a fitted effect of over 45% in size
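Quantitative HTS on tebufenozide-induced (100 nM) PC12 cells expressing HTTQ103 exon 1–GFP; compounds tested as a concentration series; survival measured via cellular ATP.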
HTT aggregate – mutant huntingtin aggregation inhibition; Potency, µM (doses to about 46.1 µM), for inactives: top-dose activity change, negative = inhibition, actives largely listed as inhibitors; PC12 HttQ103-GFP aggregates, Acumen cytometry, 40 h; 1.1% of 220,000 active; AID 1688; also: potency is read from the fitted curve at half-maximal effect; % is scaled to controls: 0 for no effect and ±100 for the full control effect; nearly all actives have a fitted effect of over 60% in size
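Read-out: GFP aggregate count by laser scanning cytometer (488 nm excitation, 500-530 nm emission, 1–25 µm objects >6 SD above background). Cells: PC12, inducible HTTex1-Q103-GFP, 100 nM tebufenozide; compounds titrated.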
* = called active by the depositor; [ ] = remark or other dose. Unless noted, calls follow the shape of the dose curve; as a rule, active = well fitted curve in the direction sought with a large enough effect; inconclusive = small, poorly fitted or top-dose-only effect, or another doubt; inactive = no such curve, though single readings can be large; an effect the other way counts as inactive or inconclusive.

Screening Cc1nc2ccccc2c(=O)n1/N=C/c1ccc(O)cc1O returned NPSR antagonist -3.1%, IMPase Li inh 0.4%, HTT cytoprotect -120.5% and HTT aggregate 9.0%[9.22 µM].
For C/C(N=NC(=[SH+])SCc1ccccc1)=C1\C=CC=CN1.[Cl][Cu] the results were IMPase Li inh 2.4%.
Screening Cn1nccc1C(=O)Oc1ccc(/C=N/NC(=O)c2ccccc2O)cc1 returned LMNA splice mod 1.9%[9.22 µM], NPSR antagonist -11.6%, IMPase Li inh 23.4%, HTT cytoprotect 0.891µM* and HTT aggregate inconclusive.
For CCN(CC)c1ccc(Nc2nc(N3CCOCC3)c3ccccc3n2)cc1 the results were LMNA splice mod inconclusive, NPSR antagonist -5.9%[46.1 µM], IMPase Li inh 49.4%[38.3 µM], IMPase inh 18.6, HTT cytoprotect -4.0% and HTT aggregate 7.94µM*.
For CCC(=O)N1CCN(c2nc3ccccc3s2)CC1 the results were LMNA splice mod inconclusive, NPSR antagonist -0.9%[46.1 µM], IMPase Li inh 19.1%[38.3 µM], IMPase inh 3.4, HTT cytoprotect -48.4% and HTT aggregate -16.9%.
For CCC[C@@H]1O[C@@H]2C[C@@H]3[C@@H]4CCC5=CC(=O)C=C[C@@]5(C)[C@H]4[C@H](O)C[C@@]3(C)[C@@]2(C(=O)CO)O1 the results were HTT cytoprotect 10.0%[1.9 µM].
O=C1C2=CC[C@@H]3C(=O)N(c4ccc(F)cc4F)C(=O)[C@H]3[C@H]2[C@H](O)[C@H]2O[C@H]12 was read as HTT cytoprotect 3.16µM*.
`CCCCS(=O)(=O)N1CCc2nc(-c3ccc(OC)cc3C)c3c(c2C1)CO[C@@H](c1ccccc1)C3` gave LMNA splice mod inconclusive, IMPase Li inh 8.6% and HTT cytoprotect -46.5%[10 µM].
Screening CCN(CC)S(=O)(=O)c1ccc(NC(=O)Nc2cccc(C(F)(F)F)c2)cc1 returned LMNA splice mod inconclusive, NPSR antagonist 15.8µM*, IMPase Li inh 24.8%[38.3 µM], IMPase inh 9.8, HTT cytoprotect -63.2% and HTT aggregate 15.8µM*.
`COc1ccccc1CNc1ncnc2ccc(-c3ccc(N(C)C)cc3)cc12` gave LMNA splice mod inconclusive, IMPase Li inh -5.0% and HTT cytoprotect -69.4%.
`O=C(Nc1nnc(C2CCCCC2)s1)c1ccc(Br)s1` gave LMNA splice mod -1.7%, NPSR antagonist inconclusive, IMPase Li inh 10µM*, IMPase inh 8.1, HTT cytoprotect -13.4% and HTT aggregate -2.3%.
`C[N+]1(CCCC[N+]2(C)CCCCCCC2)CCCCCCC1` gave IMPase Li inh -1.0% and HTT cytoprotect 4.0%[10 µM].
`CO[C@@H]1/C=C\O[C@]2(C)Oc3c(C)c(O)c4c(O)c(c(CN5CCN(C)CC5)c(O)c4c3C2=O)NC(=O)/C(C)=C\C=C[C@@H](C)[C@@H](O)[C@H](C)[C@@H](O)[C@H](C)[C@H](OC(C)=O)[C@@H]1C` gave HTT cytoprotect -14.7%[10 µM].
Screening CC(C)c1[nH]nc2c1C(c1cccc(OC(=O)N3CCOCC3)c1)C(C#N)=C(N)O2 (stereo not given) returned LMNA splice mod 7.6%, NPSR antagonist -6.1%[46.1 µM], IMPase Li inh -1.9%[38.3 µM], IMPase inh 16.3, HTT cytoprotect -19.5% and HTT aggregate 3.16µM*.
For CN1/C(=C\C(=O)c2cncc(Br)c2)C(C)(C)c2ccccc21 the results were LMNA splice mod inconclusive, NPSR antagonist -6.3%, IMPase Li inh 11.7%, HTT cytoprotect 6.8%[10 µM] and HTT aggregate 15.8µM*.
Screening CCOc1cccc(C(=O)c2ccc(O)c(O)c2O)c1 returned IMPase Li inh 38.4% and HTT cytoprotect -23.6%.
O=C1C=CCC(/C=C/c2ccccc2)O1 (stereo not given) was read as LMNA splice mod inconclusive, NPSR antagonist 16.2%, IMPase Li inh -0.7% and HTT aggregate 10µM*.
For CC(=O)[C@H]1CC[C@@H]2[C@]1(C)CC=C1[C@]23C=C[C@]2(C[C@H](O)CC[C@@]12C)[C@H](C(=O)O)[C@@H]3C(=O)O the results were HTT cytoprotect 9.0%[10 µM].
`CCc1c(C)nc2ncnn2c1Nc1ccc(C#N)c(Cl)c1` gave LMNA splice mod -6.7%, NPSR antagonist 14.5%[7.67 µM], IMPase Li inh -14.3%[38.3 µM], IMPase inh 0.5, HTT cytoprotect -3.1% and HTT aggregate 12.6µM*.
Screening CC(=O)c1ccc(NC(=O)OCCN2CCN(Cc3ccccc3)CCC2=O)cc1 returned IMPase Li inh 0.4% and HTT cytoprotect -24.7%.
For CN1/C(=C/C(=O)c2nc(S(C)(=O)=O)ncc2Cl)C(C)(C)c2ccccc21 the results were LMNA splice mod inconclusive, NPSR antagonist 5.01µM*, IMPase Li inh 21.2%[38.3 µM], IMPase inh 13.9, HTT cytoprotect -102.9%[10 µM] and HTT aggregate 37.1%[9.22 µM].
CC1=C(C#N)C(NC(=O)C2CCCCC2)(C(F)(F)F)C(=O)N1 (stereo not given) was read as LMNA splice mod -6.7%, NPSR antagonist -6.5%[46.1 µM], IMPase Li inh 5.2%[38.3 µM], IMPase inh -0.7, HTT cytoprotect 8.7% and HTT aggregate 12.6%.
Screening CCC(c1nnnn1Cc1ccco1)N(CCc1ccccc1)Cc1cc2cc(C)ccc2[nH]c1=O (stereo not given) returned LMNA splice mod inconclusive, NPSR antagonist inconclusive, IMPase inh 13.0, HTT cytoprotect -17.5%[10 µM] and HTT aggregate 28.2µM*.
`Cc1ccc2oc(-c3ccccc3)c(C(=O)O)c(=O)c2c1` gave LMNA splice mod 4.4%, NPSR antagonist -18.8%[46.1 µM], IMPase Li inh -10.3%[38.3 µM], IMPase inh -2.1, HTT cytoprotect -58.7% and HTT aggregate 10µM*.
`Cc1nn(-c2ccc(S(=O)(=O)O)cc2)c(O)c1N=Nc1ccc(-c2ccc(N=Nc3ccc4c(S(=O)(=O)O)cc(S(=O)(=O)O)c(N)c4c3O)c(O)c2)cc1O.[Cu].[Cu]` gave IMPase Li inh 6.7% and HTT cytoprotect -7.4%[10 µM].
COc1ccc(N2C(=O)c3ccccc3NC2c2ccc(OC)c(COc3ccccn3)c2)cc1 (stereo not given) was read as LMNA splice mod -4.9%, NPSR antagonist -3.1%[46.1 µM], IMPase Li inh 5.3%, IMPase inh 4.1, HTT cytoprotect -8.0%[10 µM] and HTT aggregate 2.4%.
`COc1ccc(C(=O)/C=C2\Sc3ccccc3N2C)cc1` gave LMNA splice mod 3.5%[46 µM], NPSR antagonist -44.0%, IMPase Li inh 9.1%, HTT cytoprotect -31.1%[10 µM] and HTT aggregate -13.7%[9.22 µM].
C[C@H](NCCN(C)C)[C@@H]1CCC2C3CCc4cc(O)ccc4[C@H]3CCC21C (stereo not given in full) was read as IMPase Li inh 7.7% and HTT cytoprotect 9.5%[10 µM].
